Screening results as filed in PubChem.
NR2F2 inh – NR2F2 transcriptional activity inhibitors, primary screen, cell-based, luciferase reporter, HEK293T, luminescence; inhibition, % at 8.6 µM; HEK293T NGFI-A luciferase reporter; COUP transcription factor 2 (Homo sapiens), P24468; AID 686940, 2013; 370,000 tested, 0.7% active;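 active means inhibition above a per-plate cutoff, mean inhibition of test wells between control levels plus 3 SD, cut at about 38% in these data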;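 further: cells cotransfected with COUP-TFII expression vector driving the NGFI-A reporter; 0% = median of COUP-TF2 test wells and 100% = reporter-only cells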
Target sequence (P24468 whole entry, looked up): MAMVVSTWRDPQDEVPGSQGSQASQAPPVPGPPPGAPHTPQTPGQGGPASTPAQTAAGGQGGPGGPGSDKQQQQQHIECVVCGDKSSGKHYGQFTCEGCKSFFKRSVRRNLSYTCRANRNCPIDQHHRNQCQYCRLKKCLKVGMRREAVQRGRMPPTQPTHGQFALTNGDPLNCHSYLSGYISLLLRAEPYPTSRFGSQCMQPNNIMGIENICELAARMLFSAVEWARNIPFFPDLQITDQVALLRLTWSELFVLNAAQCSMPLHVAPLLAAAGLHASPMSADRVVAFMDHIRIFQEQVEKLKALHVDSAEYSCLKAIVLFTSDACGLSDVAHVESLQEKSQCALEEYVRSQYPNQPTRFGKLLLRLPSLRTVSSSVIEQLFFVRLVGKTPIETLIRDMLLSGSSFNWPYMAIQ
Cardio protect – cardioprotection against H2O2-induced cell death, primary screen, uHTS, H9c2 cells, ATPLite luminescence. 360,000 tested, 0.63% active. H9c2 cardiomyocytes, H2O2 injury protection, 2 h. protection from H2O2 cell death, % at 20 µM. AID 588492, 2011;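 active means compounds giving at least 50% protection of heart cells from peroxide-induced death in the single-dose screen, raw or plate-pattern-corrected value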;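 further: 0% = DMSO wells with peroxide and 100% = DMSO wells without peroxide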
Gli-Sufu antag – Gli-Sufu pathway antagonists, primary screen, luciferase luminescence, Sufu-KO-LIGHT cells, uHTS; Sufu-KO-LIGHT fibroblasts, Gli luciferase reporter luminescence; AID 588413, 2011; inhibition, % at 5 µM; 340,000 tested, 0.74% active;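 active means inhibition above about 55%, limit read from the data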;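 further: 0% = DMSO-treated cells and 100% = wells with medium but no cells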
SMARCA2 activ – SMARCA2 (BRM) function activators, primary screen, cell-based, luminescence, high throughput. 370,000 tested, 1% active. MG213 cells, MMTV-luciferase reporter, dexamethasone, overnight. activation, % at 9.1 µM; in the data active means activation above about 7.8%;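 further: 0% = vehicle wells and 100% = reference activator wells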
GAA850 FXN act – FXN promoter activators, primary screen, cell-based, luciferase luminescence, HEK293 lucGAA850; HEK293 lucGAA850 FXN promoter luciferase reporter, 24 h; percent of 10 µM SAHA response; activation, % at 6 µM; 360,000 tested, 0.56% active; AID 540364, 2011;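 active means activation above the average of all compounds screened plus 3 SD, cutoff fixed separately per campaign, cut at about 7.5% in these data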;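 further: 0% = DMSO wells and 100% = 10 µM SAHA wells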
GalR3 antagonist – GalR3 antagonists in HEK293 cells, primary screen, cell-based, fluorescence readout; 360,000 tested, 0.44% active; HEK293 GalR3-CNG cAMP membrane potential fluorescence; galR3 body fused to GalR1 C-terminus; inhibition, % at 3 µM;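 active means inhibition above the screen-wide average plus 3 SD, cut at about 13% in these data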;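 further: forskolin and galanin both at EC90 stimulate the cells; cAMP rise reported by CNG channel membrane potential dye signal; 0% = forskolin plus galanin with DMSO and 100% = forskolin alone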
Gli antag conf – Gli-SUFU pathway antagonists, confirmation, single concentration, luciferase luminescence, Sufu-KO-LIGHT cells; Gli luciferase reporter; shares compounds with Gli-Sufu antag; inhibition, % at 5 µM; 2,500 tested, 40% active;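 active means mean inhibition at 5 µM reaching about 45%, limit read from the data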;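 further: plate controls were DMSO-treated cells for no effect and wells lacking cells for full effect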
SufuKO cytotox – cytotoxicity in Sufu-KO-LIGHT cells, confirmation, cytotoxicity control for Gli-SUFU antagonist project, cell-based, ATP luminescence, single concentration. AID 651994, 2013. 2,500 tested, 32% active. shares compounds with Gli-Sufu antag. cytotoxicity, % at 5 µM;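 active means mean cytotoxicity at 5 µM above about 25%, limit read from the data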;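 further: cells exposed to compound overnight for roughly 16 to 18 hours; plate controls were DMSO wells with cells for no effect and medium without cells for full effect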
Wnt3a cs – Wnt3a reporter signal inhibition, confirmation, counter-screen for Gli-SUFU antagonist project, Wnt-LIGHT cells, luminescence, single concentration | shares compounds with Gli-Sufu antag | 2,500 tested, 20% active | Wnt3a-driven luciferase reporter | inhibition, % at 6.25 µM;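 active means mean inhibition above about 25%, limit read from the data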
GalR3 conf – GalR3 antagonist hit confirmation, cell-based, fluorescence, triplicate. shares compounds with GalR3 antagonist. 1,600 tested, 59% active. inhibition, % at 3 µM. HEK293 GalR3 CNG cAMP biosensor, membrane potential fluorescence; galR3 fused to GalR1 carboxy tail; challenged with forskolin and galanin at EC90;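 active means inhibition above the primary screen's cutoff, the mean inhibition of all screened compounds plus 3 SD, cut at about 13% in these data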;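 further: 0% = forskolin plus galanin and 100% = forskolin alone with DMSO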
CNG parental – nonspecific cAMP agonists in parental HEK-CNG cells, counter-screen for GalR3 antagonist project, cell-based, fluorescence, high throughput; 1,600 tested, 10% active; shares compounds with GalR3 antagonist; AID 652268, 2013; HEK293-CNG parental cells, cAMP membrane potential fluorescence; normalised: DMSO wells 0%, forskolin wells 100%; activation, % at 3 µM; in the data active means activation above about 1.3%
Gal4-VP16 ctr – Gal4-VP16 luciferase reporter inhibitors, counter-screen for COUP-TFII antagonist project, cell-based, luminescence, HEK293. 2,500 tested, 25% active. shares compounds with NR2F2 inh. inhibition, % at 8.5 µM; in the data active means inhibition above about 13%
NR2F2 inh conf – NR2F2 transcriptional activity inhibitors, confirmation, cell-based, luciferase reporter, HEK293, triplicate; HEK293 NGFI-A luciferase reporter, luminescence; inhibition, % at 8.5 µM; AID 687008, 2013; shares compounds with NR2F2 inh; 2,500 tested, 45% active;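 active means mean inhibition over three repeats above a set limit taken from the earlier primary screen, cut at about 38% in these data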;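 further: 100% = cells given the luciferase reporter alone without the COUP-TF2 vector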
* hit, by the source's call; . = not tested or not shown. Compounds with a hit are over-represented: about 3.4% of the library has one in this group of screens.

SMILES	NR2F2 inh	Cardio protect	Gli-Sufu antag	SMARCA2 activ	GAA850 FXN act	GalR3 antagonist	Gli antag conf	SufuKO cytotox	Wnt3a cs	GalR3 conf	CNG parental	Gal4-VP16 ctr	NR2F2 inh conf
CC(C)[C@H](NC(=O)CC1CCCC1)C(=O)N1CCC[C@H]1C(=O)NCCc1ccccc1Cl	-2.1	.	.	-1.4	.	-8.1	.	.	.	.	.	.	.
CSc1cccc(NS(=O)(=O)c2ccc3c(c2)CCN3C(C)=O)c1	45.3*	-14.5	71.0*	-3.3	-3.1	-11.4	60.1*	29.5*	27.1*	.	.	6.1	48.1*
COc1ccc(CCNc2ncnc3c2oc2ccccc23)cc1OC	76.0*	-25.3	73.3*	-6.6	-2.8	-0.6	74.8*	28.1*	30.7*	.	.	2.5	72.5*
Cc1ccc(NC(=O)c2cc(C)n(-c3cccc(C)c3)c2C)cc1	37.8*	-12.7	77.3*	2.5	-5.8	2.1	86.1*	66.8*	89.2*	.	.	-98.4	37.6*
Cc1ccc(NC(=O)CSc2ccc3c(c2)OCCO3)c(O)c1	39.1*	-14.7	73.2*	-4.5	0.8	33.1*	69.3*	42.6*	51.4*	75.5*	-0.8	3.7	37.3
OC(CN1CCCCCC1)CN(c1ccccc1)c1ccccc1 (centres undefined)	-3.0	-15.5	51.9	-2.5	-1.5	-7.0	16.3	11.8	-30.1	.	.	.	.
COc1ccccc1-c1noc(CCCC(=O)NC2CCCC2)n1	-0.1	-2.6	23.9	-2.4	0.3	-8.4	.	.	.	.	.	.	.
Cn1nc(C(C)(C)C)cc1C(=O)NCc1cc(F)cc2c1OCOC2	63.3*	-14.6	58.4*	-5.6	-3.5	95.4*	69.7*	26.4*	36.9*	111.1*	-0.4	6.0	60.7*
O=C(CCCc1nc(-c2ccccc2Cl)no1)NC1CCCC1	73.5*	-2.4	64.3*	-6.1	-14.4	-1.9	57.2*	-1.3	93.0*	.	.	-0.3	3.0
COc1cc(OC)cc(-c2cc3nc(C)c(CCC(=O)O)c(C)n3n2)c1	89.2*	4.9	60.8*	-6.9	-13.2	3.7	64.3*	1.6	90.4*	.	.	88.6*	96.5*
